In PubChem BioAssay AID588458 (Sanford-Burnham Center for Chemical Genomics, 2011):
Out of some 360,000 compounds screened, about 3,000 (0.83%) were called active. No stated cut-off is given here; in the data, active means inhibition above about 50%; inactive means the rest. This excerpt belongs to a sample that is enriched for actives.

target: DNA (cytosine-5)-methyltransferase 1 (Homo sapiens) (UniProt P26358); experiment: inhibition of DNA methyltransferase DNMT1 – biochemical, molecular beacon, fluorescence, HinP1I cleavage, uHTS, primary screen (AID 588458); conditions: at 10 µM, stronger effect = higher value
Sequence (P26358 504-1616 limits assumed): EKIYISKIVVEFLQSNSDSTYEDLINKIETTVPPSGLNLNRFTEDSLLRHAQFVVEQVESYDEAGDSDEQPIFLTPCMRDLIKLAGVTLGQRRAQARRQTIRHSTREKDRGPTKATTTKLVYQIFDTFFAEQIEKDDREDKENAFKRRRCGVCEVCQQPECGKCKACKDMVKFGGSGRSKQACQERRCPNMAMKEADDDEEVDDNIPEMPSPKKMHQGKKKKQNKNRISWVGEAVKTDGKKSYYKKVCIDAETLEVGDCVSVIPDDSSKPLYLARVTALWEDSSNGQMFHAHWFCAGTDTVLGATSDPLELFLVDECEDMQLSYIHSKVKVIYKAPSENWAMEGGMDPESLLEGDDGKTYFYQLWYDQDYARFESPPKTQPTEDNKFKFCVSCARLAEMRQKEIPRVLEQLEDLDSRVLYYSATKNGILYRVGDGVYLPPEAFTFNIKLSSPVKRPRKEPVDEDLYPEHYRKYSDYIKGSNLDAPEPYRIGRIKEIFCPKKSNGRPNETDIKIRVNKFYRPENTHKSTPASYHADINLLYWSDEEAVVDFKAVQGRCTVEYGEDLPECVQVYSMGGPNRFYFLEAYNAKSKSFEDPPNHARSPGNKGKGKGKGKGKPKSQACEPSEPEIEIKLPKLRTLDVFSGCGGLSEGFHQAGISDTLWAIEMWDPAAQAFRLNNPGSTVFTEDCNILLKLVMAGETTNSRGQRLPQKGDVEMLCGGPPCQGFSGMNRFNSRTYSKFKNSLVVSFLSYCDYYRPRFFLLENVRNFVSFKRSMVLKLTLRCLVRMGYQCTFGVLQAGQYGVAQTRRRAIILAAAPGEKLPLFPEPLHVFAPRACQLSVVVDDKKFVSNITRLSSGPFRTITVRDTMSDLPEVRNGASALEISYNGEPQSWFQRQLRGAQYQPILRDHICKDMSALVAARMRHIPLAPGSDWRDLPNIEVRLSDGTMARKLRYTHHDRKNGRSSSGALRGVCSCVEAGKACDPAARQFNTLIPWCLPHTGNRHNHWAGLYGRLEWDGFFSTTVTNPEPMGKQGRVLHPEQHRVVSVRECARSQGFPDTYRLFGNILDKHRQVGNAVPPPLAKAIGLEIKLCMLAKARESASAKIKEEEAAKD

| SMILES | inhibition (reported as % activation of signal) |
| --- | --- |
| COCCNC(=O)CSc1nc(N)c(NC(=O)c2ccco2)c(=O)[nH]1 | 4.39% (inactive) |
| COc1ccc(CCc2nnc(CCC(=O)NCc3cnn(-c4ccccc4C)c3)o2)cc1 | -0.69% (inactive) |
| Cc1cc(C)c2cc(C#N)c(N3CCNCC3)nc2c1 | 6.52% (inactive) |
| COc1ccc(S(=O)(=O)N2CCN(C(C)C(=O)Nc3ccc(C(C)C)cc3)CC2)cc1 (configuration not stated) | 2.17% (inactive) |
| COc1ccc(S(=O)(=O)N2CCCCC2c2cc(C(=O)NCc3ccc(F)cc3)no2)cc1 (configuration not stated) | 6.18% (inactive) |
| Cc1cc2nc(-c3ccc(Cl)cc3)c(Cc3cccc(F)c3)n2c(C)c1Br | 37.2% (inactive) |
| CC(C)(C)N(Cc1ccccc1)C(=O)c1ccncc1 | 82.6% (active) |
| CCOC(=O)c1c(-c2cccc(N)c2)cn2ccccc12 | 2.56% (inactive) |
| C=C(C)C(=O)Nc1cccc(C2=NOC3(C2)C[C@H](C(N)=O)N(C(=O)C(c2ccccc2)c2ccccc2)C3)c1 (some centres not stated) | 98.1% (active) |
| O=C(COC(=O)Cc1ccc(Cl)cc1Cl)NCc1ccco1 | -2.23% (inactive) |
| O=C(NC1CCCC1)C(NS(=O)(=O)c1ccc(Br)s1)c1ccccc1 (configuration not stated) | 3.01% (inactive) |
| CC(C)(C)C(=O)N(Cc1ccccc1)c1ccccn1 | -1.5% (inactive) |
| CS(=O)(=O)c1ccc2c(c1)SC1=NC(=O)/C(=C/c3ccco3)C(=N)N12 | 74.4% (active) |
| Clc1ccccc1CSc1nnc(-c2ccco2)c(-c2ccco2)n1 | 92.8% (active) |
| CC(C)n1ncc2c(C(=O)N3CCN(Cc4cccs4)CC3)cc(C3CC3)nc21 | 2.36% (inactive) |
| COc1ccc(C2=NOC(C(=O)NCc3ccco3)C2)cc1OC (configuration not stated) | 1.36% (inactive) |
| COc1cccc(CC(=O)N2CCCC(CCC(=O)N3CCN(c4ccccn4)CC3)C2)c1 (configuration not stated) | -0.42% (inactive) |
| S=C(NCCCc1ccccc1)Nc1ccc(Br)cc1 | 6.06% (inactive) |
| CC(C)N=C1CCCC1C(=S)SSC(=S)C1CCCC1=NC(C)C (configuration not stated) | -10.8% (inactive) |
| CN(C(=O)COC(=O)c1cc(-c2ccco2)nc2ccccc12)C1CCS(=O)(=O)C1 (configuration not stated) | 92.3% (active) |
| COc1ccccc1C(=O)Nc1ccc(OCC(=O)N2CCCCC2)cc1 | 5.57% (inactive) |
| CCCCc1ccc(S(=O)(=O)NC(=O)C2(C)CCN2C(=O)c2ccccc2)cc1 (configuration not stated) | -0.05% (inactive) |
| O=C1/C(=C\c2ccc([N+](=O)[O-])cc2)CS(=O)(=O)C/C1=C/c1ccc([N+](=O)[O-])cc1 | 101% (active) |
| CN(Cc1ccccc1)C(=O)CCC1CCN(C(=O)c2ccco2)CC1 | 0.12% (inactive) |

| SMILES | inhibition (reported as % activation of signal) |
| --- | --- |
| O=C(Nc1nnc(SCc2ccccc2Cl)s1)c1cccc([N+](=O)[O-])c1 | -4.99% (inactive) |
| CC(C)(C)NC(=O)COC(=O)c1cc(Cl)ccc1[N+](=O)[O-] | 6.7% (inactive) |
| C=CC1=C(C(=O)O)N2C(=O)[C@@H](NC(=O)/C(=N/OCC(=O)O)c3csc(N)n3)[C@H]2SC1 | -43.7% (inactive) |
| CN(Cc1cc2cc(F)ccc2[nH]1)Cc1nc(-c2cnccn2)no1 | 0.73% (inactive) |
| CN(C(=O)CC1C(=O)NCCN1Cc1ccc(F)cc1Cl)C1CCCCC1 (configuration not stated) | -5.76% (inactive) |
| Cc1ccc(/C=C/C(=O)Nc2cc(S(=O)(=O)N3CCCCCC3)ccc2OCC(F)(F)F)o1 | -10.7% (inactive) |
| O/N=C1\CC2(Cc3nonc31)OCCO2 | 77.1% (active) |
| COC(=O)c1ccc(C(=O)NC2CC(C)(C)Cc3c2cnn3-c2ccc(F)cc2)nc1 (configuration not stated) | -1.04% (inactive) |
| CC(=O)c1ccc(NC(=O)c2ccc3c(Cl)c4c(nc3c2)CCCC4)cc1 | 76.2% (active) |
| Cc1nn(C)cc1CNC(=O)Nc1ccc(Cl)cc1 | -5.06% (inactive) |
| Cc1cc(O)c(C(=O)/C=C/c2c(F)c(F)c(F)c(F)c2F)c(=O)o1 | 59.4% (active) |
| COc1ccc(CCNC(=O)C(=O)NCC2OCCN2S(=O)(=O)c2ccc(OC)c(C)c2)cc1 (configuration not stated) | -5.69% (inactive) |
| COc1ccc(C(CC(=O)Nc2ccc(C)cc2)NC(=O)C(F)(F)F)cc1 (configuration not stated) | 1.22% (inactive) |
| COc1ccc(NC(=O)COC(=O)c2ccncc2)c(OC)c1 | 7.14% (inactive) |
| Nc1nc(Br)c2ccccc2c1-c1ccc(F)cc1 | -9.34% (inactive) |
| CC(=O)c1ccc(NC(=O)CCNS(=O)(=O)c2cc(Br)cnc2N)cc1 | 2.08% (inactive) |
| CCCCC(=O)N/N=C(\C)CC(=O)Nc1cc(Cl)ccc1OC | 2.33% (inactive) |
| CCOC(=O)C1=CCC(c2ccc(F)cc2)N(S(=O)(=O)c2ccc(C)cc2)C1 (configuration not stated) | 6.68% (inactive) |
| Nc1ncnc(Nc2cccc(Cl)c2Cl)n1 | 0.57% (inactive) |
| CCN1CCN(Cc2nc3c(c(=O)n(C)c(=O)n3C)n2CC(=O)c2ccccc2)CC1 | 75.4% (active) |
| COc1cc2c(cc1O)C(SC)=NC(C)(C)C2 | 0.55% (inactive) |
| Cc1oc(CC(C)C)c(CN2CCCC2)c1C(=O)O | -0.29% (inactive) |
| O=C(CN1CCCSc2ccccc21)N1CCN(S(=O)(=O)c2ccccc2)CC1 | -0.81% (inactive) |
